Screening results: PubChem BioAssay, National Center for Advancing Translational Sciences (NCATS)
FEN1 inh-1 – inhibitors of human flap endonuclease 1 | Potency, µM (highest dose often 114 µM), for inactives: top-dose activity change, negative = inhibition, actives largely listed as inhibitors | P39748 | 0.35% of 390,000 active | AID 588795 | Recombinant FEN1 flap cleavage, fluorescence, 15 min; also: % is scaled to controls: 0 for no effect and ±100 for the full control effect; nearly all actives have a fitted effect of over 65% in size
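In this screen, 50 nM flap DNA substrate was added to 10 nM FEN1 pretreated with compound for 15 min at room temperature; cleavage was followed with reads at 0 and 15 min, and Hill fitting gave concentration–response parameters.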
APE1 inh – inhibitors of human APE1 endonuclease; 0.35% of 350,000 active; Potency, µM (series often up to 65.8 µM), for the others: top-dose activity change, negative = inhibition, usual class: inhibitors; P27695; recombinant APE1, TAMRA/BHQ-2 abasic DNA cleavage fluorescence;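 also: plate controls were vehicle for no effect and reference inhibitor for full effect; nearly all actives have a fitted effect of over 55% in size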
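Substrate: short duplex with […] THF abasic site, 5'-TAMRA and 3'-BHQ-2, 50 nM final. APE1 at 0.75 nM, preincubated 15 min RT with compound. Fluorescence increase from first to third read measured activity.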
TDP1 inh – inhibitors of human tyrosyl-DNA phosphodiesterase TDP1 | Q9NUW8 | recombinant TDP1, AlphaScreen DNA substrate cleavage | Potency, µM (series often up to 130 µM), without a hit: top-dose activity change, negative = inhibition, usual class: inhibitors | 0.28% of 350,000 active | AID 485290; also: % is scaled to controls: 0 for no effect and ±100 for the full control effect; nearly all actives have a fitted effect of over 40% in size
Target sequence (Q9NUW8 whole entry, looked up): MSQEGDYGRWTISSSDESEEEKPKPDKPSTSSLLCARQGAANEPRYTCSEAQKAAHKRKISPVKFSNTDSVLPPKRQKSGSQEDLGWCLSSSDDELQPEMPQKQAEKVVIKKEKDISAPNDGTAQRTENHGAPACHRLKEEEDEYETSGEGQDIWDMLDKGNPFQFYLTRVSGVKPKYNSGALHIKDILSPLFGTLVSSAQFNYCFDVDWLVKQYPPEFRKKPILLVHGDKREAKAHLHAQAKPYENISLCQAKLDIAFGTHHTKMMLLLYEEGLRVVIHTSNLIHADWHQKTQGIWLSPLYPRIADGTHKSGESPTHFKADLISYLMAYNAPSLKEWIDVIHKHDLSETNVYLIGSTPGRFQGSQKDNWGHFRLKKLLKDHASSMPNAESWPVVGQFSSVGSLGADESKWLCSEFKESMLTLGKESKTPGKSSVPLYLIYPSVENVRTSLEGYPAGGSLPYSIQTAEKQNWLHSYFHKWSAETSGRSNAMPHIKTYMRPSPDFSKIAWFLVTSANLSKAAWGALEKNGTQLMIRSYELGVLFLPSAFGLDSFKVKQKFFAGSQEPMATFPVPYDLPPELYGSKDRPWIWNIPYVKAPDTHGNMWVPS
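Here, a 5' biotin and 3' phosphotyrosine-FITC DNA oligonucleotide reports Tdp1 activity: intact substrate bridges AlphaScreen beads, while cleavage leaves a 3' phosphate and drops signal. All incubations at room temperature.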
BLM helicase inh – Bloom syndrome helicase (human) inhibition; recombinant BLM DNA unwinding, fluorescence dequenching; Potency, µM (doses to about 56.1 µM), without a hit: top-dose activity change, negative = inhibition, usual class: inhibitors; 0.2% of 350,000 active;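 also: plate controls were vehicle for no effect and no enzyme for full effect; nearly all actives have a fitted effect of over 35% in size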
RECQ1 inh-1 – inhibitors of human RECQ1 DNA helicase | RECQ1 DNA unwinding, red fluorescence kinetic read | Potency, µM (doses to about 57.3 µM), without a hit: at the highest dose activity, negative = inhibition, usual class: inhibitors | 0.54% of 240,000 active | AID 2549;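 also: plate controls were vehicle for no effect and no enzyme for full effect; nearly all actives have a fitted effect of over 30% in size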
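50 nM RECQ1T1 preincubated 15 min with compound in Tris pH 8.0 buffer with MgCl2, DTT, Tween-20 and 2.5 ug/ml poly(dI-dC); started with 200 nM TAMRA/BHQ-2 forked duplex and 2 mM ATP. Unwinding read as fluorescence (525/598 nm), two reads 2 h apart.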
RECQ1 conf – confirmation of human RECQ1 helicase inhibitors; 28% of 610 active; shares compounds with RECQ1 inh-1; AID 2708; RECQ1 helicase DNA unwinding, fluorescence; Potency, µM (top dose mostly 229 µM), for inactives: at the highest dose activity change, negative = inhibition, most hits filed as inhibitors; also: % is scaled to controls: 0 for no effect and ±100 for the full control effect; nearly all actives have a fitted effect of over 45% in size
RECQ1 ADP FP – ADP displacement flagged in RECQ1 inhibitor counter-screen; shares compounds with RECQ1 inh-1; Potency, µM (top dose mostly 228 µM), without a hit: top-dose activity change, negative = inhibition, most hits filed as inhibitors; 27% of 530 active; ADP fluorescence polarization displacement counterscreen; also: % is scaled to controls: 0 for no effect and ±100 for the full control effect; nearly all actives have a fitted effect of over 45% in size
RECQ1 inh-2 – confirmation of human RECQ1 helicase inhibitors; AID 504841; 15% of 1,100 active; Potency, µM (top dose mostly 119 µM), without a hit: at the top dose activity, negative = inhibition, actives largely listed as inhibitors; shares compounds with RECQ1 inh-1; recombinant RECQ1 DNA unwinding, red fluorescence; also: % is scaled to controls: 0 for no effect and ±100 for the full control effect; nearly all actives have a fitted effect of over 50% in size
FEN1 inh-2 – confirmation of human FEN1 inhibitors | AID 720498 | 79% of 880 active | Potency, µM, usual class: inhibitors | shares compounds with FEN1 inh-1 | FEN1 flap cleavage, TAMRA/BHQ2 fluorogenic DNA substrate; also: nearly all actives have a fitted effect of over 60% in size
* = called active by the depositor; i = inactive; ? = inconclusive; nt = no result given; ! = repeats disagree; [ ] = dose if it differs, or a comment. In the library only some 0.92% were active in any assay of this set; here they are far more common. Calls follow the shape of the dose curve; as a rule, active = well fitted curve in the direction sought with a large enough effect; inconclusive = small, poorly fitted or top-dose-only effect, or another doubt; inactive = no such curve, though single readings can be large; an effect the other way counts as inactive or inconclusive. Potency is read from the fitted curve at half-maximal effect.

SMILES	FEN1 inh-1	APE1 inh	TDP1 inh	BLM helicase inh	RECQ1 inh-1	RECQ1 inh-2	FEN1 inh-2	others
Cc1ccc(-c2csc(NC(=O)/C=C/c3ccco3)c2C(=O)O)cc1	-30%	?	nt	?	22µM*	-30%	nt	RECQ1 conf=?;RECQ1 ADP FP=-9%[91.9 µM]
COc1ccc(OC)c(Nc2nc(NCCCN(C)C)nc(N)c2[N+](=O)[O-])c1	13µM*	?	3%	?	?	?	48*
COc1cccc(C2c3c(C)nn(-c4ccc([N+](=O)[O-])cc4)c3N=C3C(=O)Nc4ccccc4N32)c1 (configuration not stated)	-6%	3%	3%	-1%	?	-12%	nt
Cn1c(N)c(C(=O)COC(=O)c2cc(-c3ccco3)nc3ccccc23)c(=O)n(C)c1=O	40µM*	?	-5%	-15%	28µM*	?	67*
N=C1/C(=C/c2ccc(-c3cccc(C(=O)O)c3)o2)C(=O)N=C2SC=C(c3ccccc3)N12	?	?	35µM*	?	?	?	24*
O=C(CN1CCN(c2ccc(O)cc2)CC1)NC(=O)NCc1ccco1	7%	?	-5%	-6%	22µM*	-18%	nt
O=C1c2ccc3c4c(ccc(c24)C(=O)N1CCCCO)C(=O)N(CCCCO)C3=O	?	?	5%	-1%	7.1µM*	50µM*	30*
C=C1c2cccc(O)c2C(O)=C2C(=O)[C@]3(O)C(O)=C(C(N)=O)C(=O)[C@@H](N(C)C)[C@@H]3[C@@H](O)[C@H]12	?	2.5µM*	nt	-11%	7.9µM*	-7%	34*	RECQ1 conf=?;RECQ1 ADP FP=7.1µM*
Cc1c(C)c2c(c(C)c1O)CCC(C)(COc1ccc(CC3SC(=O)NC3=O)cc1)O2 (configuration not stated)	nt	-5%	25%	-19%	?	?	nt
CC1=CN2C(=N)/C(=C/c3ccc([N+](=O)[O-])o3)C(=O)N=C2S1	56µM*	?	3%	-18%	28µM*	?	67*
COc1ccc(C(=O)Cn2c3ccccc3n3nc(CCC(=O)O)c(=O)nc23)cc1OC	2%	-2%	2%	0%	-8%	nt	nt	RECQ1 conf=21%;RECQ1 ADP FP=?
CCN1CCN(c2nc(Nc3ccc(NC(C)=O)cc3)nc(Nc3ccc(NC(C)=O)cc3)n2)CC1	?	-4%	-4%	18µM*	32µM*	22µM*	?
COC(=O)c1cc(O)cc(OC)c1Oc1cc(C)cc(O)c1C(=O)O	50µM*	0.63µM*	nt	8.9µM*	22µM*	5µM*	76*
CC(C)Nc1ccc(Nc2ccnc3cc4ccccc4cc23)cc1	25µM*	?	11%	?	22µM*	nt	24*	RECQ1 conf=22µM*;RECQ1 ADP FP=37%[91.9 µM]
Cc1cc(-c2csc(NC(=O)c3ccc(=O)n(C)n3)n2)c(C)n1CC1CCCO1 (configuration not stated)	3%	-9%	50µM*	?	?	-4%	nt
CC(C)(C)C1CCC(C(=O)OCC(=O)c2ccc[nH]2)CC1 (configuration not stated)	-24%	10%	3%	-12%	?	-25%	nt
S=c1[nH]nc(-c2cc(-c3ccccc3)n[nH]2)n1/N=C/c1c(Cl)cccc1Cl	?	-2%	nt	-23%	-21%	nt	?
Cc1cc(N/N=C(/CCC(=O)O)C(=O)O)nc2ccccc12	-4%	?	8%	2%	-4%	nt	nt	RECQ1 conf=9%;RECQ1 ADP FP=-13%
CC(=O)Cn1c2ccccc2n2nc(CCC(=O)O)c(=O)nc12	0%	2%	3%	-7%	6%	nt	nt
CC(C)(C)n1ncc2c(=O)n(Cc3cc(F)ccc3Cl)cnc21	-20%	12%	nt	nt	nt	nt	nt
O=C(O)C1Cc2ccccc2CN1C(=O)CSc1nnc2ccccn12 (configuration not stated)	4%	-2%	-2%	0%	-12%	nt	nt	RECQ1 conf=12%;RECQ1 ADP FP=?
C=CC[N@@+]12CC[C@@]34c5ccccc5N5/C=C6/[C@H]7C[C@H]8[C@@]9(CC[N@@+]8(CC=C)C/C7=C/CO)c7ccccc7N(/C=C(/[C@@H](C[C@@H]31)/C(=C\CO)C2)[C@H]54)[C@@H]69	nt	-1%[21 µM]	nt	nt	nt	nt	nt
C=C1c2cccc(O)c2C(O)=C2C(=O)[C@]3(O)C(O)=C(C(N)=O)C(=O)C(N(C)C)C3C(O)C12 (some centres not stated)	nt	4µM*	nt	-4%	8.9µM*	-13%	nt	RECQ1 conf=?;RECQ1 ADP FP=7.9µM*
CCN(CC)C(=O)CSc1nc2ccccc2c(=O)n1-c1cccc(OC)c1	5%	-1%	3%	-2%	15%	nt	nt
Cc1ccc(NC(=O)CSCC#N)cc1Cl	0%	18%	3%	4%	28µM*	0%	nt
Cc1cccc(N(C(=O)c2ccc(Cl)cc2)C2CS(=O)(=O)CC2OC(=O)c2ccc(Cl)cc2)c1 (configuration not stated)	-11%	8%	1%	-7%	?	-11%	nt
COC(=O)/C(C#N)=C/c1c(Oc2cccc(C)c2)nc2ccccn2c1=O	-6%	7%	4%	1%	-4%	nt	nt
COc1cc(/C=N/N2C(=O)CSC2=S)cc(Br)c1O	79µM*	?	?	-6%	35µM*	nt	43*	RECQ1 conf=?
